# Laboratory results: PubChem BioAssay (NCI)
# This is part of a sample that, as a whole, favours compounds with a hit. Of some 79,000 tested, about 15% had one in any assay. Unmarked numbers belong to inactive results. The source made the active and inactive calls. No stated cut-off is given here; in the data, active means growth inhibition above about 70%; inactive means the rest.
# Experiments:
# [1] = NCI Yeast Anticancer Drug Screen. Data for the rad50 strain (AID 155);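 further: 0% = growth of vehicle-only cultures of the same strain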; conditions: S. cerevisiae rad50 strain growth inhibition; at 50.0 µM; active compounds read high
# Procedure, shortened: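 DNA repair mutant yeast, compound exposure, growth read-out; inhibition is taken relative to vehicle.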
# [2] = NCI Yeast Anticancer Drug Screen. Data for the mec2-1 strain (AID 157); conditions: S. cerevisiae mec2-1 strain, at 50.0 µM, active compounds read high
# Procedure, shortened: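 Mutant yeast (mec2-1) grown with compound; growth inhibition relative to vehicle control reported.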
# [3] = NCI Yeast Anticancer Drug Screen. Data for the sgs1 mgt1 strain (AID 161);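 further: 0% = growth of cultures given vehicle only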; conditions: S. cerevisiae sgs1 mgt1 strain, at 50.0 µM, active compounds read high
# Procedure, shortened: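 Yeast cells carrying a defined DNA-repair defect were exposed to test compounds. Growth inhibition was measured relative to vehicle-treated controls.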
# [4] = NCI Yeast Anticancer Drug Screen. Data for the cln2 rad14 strain (AID 165);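 further: 0% = growth equal to vehicle treated cultures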; conditions: S. cerevisiae cln2 rad14 strain, at 50.0 µM, active compounds read high
# Procedure, shortened: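 Readout is yeast growth inhibition versus vehicle-treated controls, using a strain with cln2 and rad14 alterations exposed to compound.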
# [5] = NCI Yeast Anticancer Drug Screen. Data for the bub3 strain (AID 167); conditions: S. cerevisiae bub3 mutant strain, at 50.0 µM, active compounds read high
# Procedure, shortened: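 In this screen, a yeast mutant lacking normal mitotic checkpoint function is challenged with compound. Relative growth versus vehicle gives the inhibition value.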
# [6] = NCI Yeast Anticancer Drug Screen. Data for the mlh1 rad18 strain (AID 175); conditions: S. cerevisiae mlh1 rad18 strain growth inhibition; at 50.0 µM; active compounds read high
# Procedure, shortened: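 Genetically defined yeast (DNA repair-deficient) exposed to compounds; growth inhibition determined relative to vehicle.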
SMILES,growth inhibition [1],growth inhibition [2],growth inhibition [3],growth inhibition [4],growth inhibition [5],growth inhibition [6]
CCC1=Nc2ccccc2C(c2ccccc2)NC1=O (centres undefined),-2%,-19.7%,4.5%,6%,-9.65%,24.9%
Cc1cccc(C)c1NC(=O)C(=O)CC(=O)c1cccc([N+](=O)[O-])c1,45.4%,11.9%,2.2%,24.4%,19.2%,40.9%
N=C(N)/N=C(/C=C/c1ccccc1)CC1OC(=O)c2ccccc21 (centres undefined),-6.95%,-10.7%,-22.6%,-2.85%,-28.8%,-24.3%
CCCCNC1(N(C)C)N=C(N(C)C)N=C(N(C)C)O1 (centres undefined),-2.2%,-1.4%,-1.05%,17.8%,8.35%,-0.45%
O=C(O)COc1c2occc2cc2ccc(=O)oc12,7.9%,-12.4%,22.7%,1.55%,-3.1%,6%
Cc1cc(N(C)c2ccccc2)nc(N(C)c2ccccc2)n1,-24.4%,-16.6%,-6.05%,-14.6%,-23.3%,-61.5%
Cc1cc(=O)n2c(cc3cccccc32)n1,14.6%,-1.3%,-13.4%,-23.4%,-23.4%,4.65%
O=C(O)C1C(CCl)=C1CCl,-15.8%,20.7%,2.35%,-11.3%,4.7%,-2.9%
CC1(C)C2CCC(CN)C1C2 (centres undefined),-11.4%,-44.6%,-1.7%,13.3%,-20.1%,-15.6%
OC(CCN1CCC2CCC(C2)C1)(c1ccccc1)c1ccc(Cl)cc1 (centres undefined),-4.55%,-16.1%,14%,-26.5%,4.4%,-17.2%
O=C(O)C(CBr)c1ccccc1 (centres undefined),6.7%,7.2%,-0.55%,13.2%,0.05%,0.5%
C=C(C)COC(=O)Nc1cccc(Cl)c1,58.9%,-4.15%,4.7%,13.4%,10.2%,24.9%
C/C(=N\NC(=S)N1CCN(c2ncccn2)CC1)c1ccccn1,-2.4%,-7.1%,-6.8%,-21.8%,9.35%,4.2%
CC(=O)OC1C=C(C=O)C(O)(C=O)C2(C)CCCC(C)(C)C12 (centres undefined),-20.2%,-29.5%,-18.6%,7.95%,8.65%,-17.6%
Nc1cc(Cl)c(I)c(Cl)c1,-4.5%,-29.6%,5.05%,10.2%,-2.15%,14.4%
Cc1nc2c(=O)[nH]c(N)nc2[nH]c1=O,-10%,-4%,-6.15%,-30.4%,-13.8%,2.3%
COC(=O)C1(OC(=O)Sc2ccccc2)CCN(C)CC1,-19.8%,-5.95%,-7.15%,15.4%,-7.55%,-25.1%
O=C1CC(c2ccccc2)S(=O)c2ccccc2N1 (centres undefined),-7.5%,5.25%,-9.9%,26.8%,11.6%,-1.25%
CCOC(=O)CC1CC2c3cc(OC)c(OC)cc3CCN2CC1CC (centres undefined),3.1%,12.8%,-6.7%,-5.25%,1.95%,13.8%
O=S(=O)(O)C(O)C(F)(F)C(F)(F)C(F)(F)F (centres undefined),16.2%,-1.75%,22.9%,-37.8%,-30.6%,19.9%

SMILES,growth inhibition [1],growth inhibition [2],growth inhibition [3],growth inhibition [4],growth inhibition [5],growth inhibition [6]
CCN(CC)CC(O)Cn1cnc2c(=S)nc[nH]c21 (centres undefined),8.7%,-4.05%,-3.45%,4.9%,1.45%,-4.45%
Cc1cccc(NC(=O)Oc2cc(C)c(Cl)cc2C(C)C)c1,93% (active),98.9% (active),96.8% (active),93.3% (active),98.5% (active),98% (active)
CCCCCCCCC(=O)N1CCOCC1,17.4%,7.15%,18.3%,16.4%,-0.8%,8.8%
COCC12CCC(OC)C34C5CC6(O)C(OC)CC(OC(C)=O)(C5C6OC(=O)c5ccccc5)C(C(OC)C13)C4N(C)C2 (centres undefined),-24.5%,-23.8%,-26.5%,-8.9%,-1.45%,-77.5%
CC(=O)Nc1ccc(S(=O)(=O)NNC(=O)C(=O)Nc2cccc(Cl)c2)cc1,-12.5%,-21.4%,-18.2%,16.4%,-0.1%,-1.6%
CNC(=O)SCC(NC(=O)CCC(N)C(=O)O)C(=O)NCC(=O)O (centres undefined),-7.45%,9.55%,27.4%,28.4%,18.4%,36.3%
COC(=O)Cc1cccnc1,-3.3%,-6.85%,-11.3%,-0.55%,0.05%,12.7%
CCOc1ccccc1/C=C1\CCc2ccccc2C1=O,21.6%,34.8%,42.7%,0.4%,49.9%,23%
COc1ccc(CNc2cnc3cc(N)ccc3n2)cc1OC,-12.3%,-34.5%,-37.5%,3.15%,-19.3%,-16.4%
CN(C)c1ccccc1CN1CCCN(Cc2ccccc2N(C)C)C1c1ccncc1,-16.3%,-10.1%,-12.3%,-0.25%,-16.2%,-1.55%
N#C/C(=C\c1ccco1)C(=O)c1ccco1,19.4%,15.1%,28.2%,13.8%,38.7%,34.6%
CCCCCCC(O)CC[C@H]1CCC[C@@H](C)N1 (some centres undefined),46%,26.3%,39.5%,38.9%,45.5%,38.5%
O=C(O)C1C=CCC2C(O)C=CC(=O)C12 (centres undefined),-5.95%,-31.2%,-1.05%,-2.4%,-11%,-5.9%
Cc1cc(=O)n(-c2ccc(-c3ccc(-n4c(C)c(C(=O)O)c(C)cc4=O)cc3)cc2)c(C)c1C(=O)O,-45%,6.35%,19.3%,24.1%,-2.4%,27.6%
Clc1ccc(C2N(Cc3ccccc3)CCC3CCCCN32)cc1Cl (centres undefined),-10.1%,-21.6%,13.7%,26.1%,-10.1%,-1.4%
CC(NC(=O)c1ccccc1)C(=O)O (centres undefined),25.4%,-6.4%,-26.6%,-24.2%,0.6%,27.7%
C/C(=N\NC(N)=S)C(CN(CC(C)C)CC(C)C)C(=O)Nc1ccc(C)cc1C (centres undefined),-18.7%,6.4%,-7.15%,16%,-1.15%,-2.75%
C=CCC12CC(O)C(O)CC1(OC)OC(c1cc(OC)c(OC)c(OC)c1)C2C (centres undefined),-1.1%,-8.75%,-8.1%,-4.75%,4.35%,7.9%
CCN(C)C(=O)NC(C)=O,2.65%,11.1%,-17.9%,-14%,2.5%,15%
